The text below walks through data of PubChem BioAssay (NCI).

Each structure is given as a SMILES string. Compounds without any hit were thinned out: in the full panel of roughly 79,000, 15% have a hit. Unmarked numbers belong to inactive results. Rule as the data show it: active = growth inhibition above about 70%; inactive = the rest.

The assay is described as follows: NCI Yeast Anticancer Drug Screen. Data for the sgs1 mgt1 strain (AID 161).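 Also: 0% = growth of cultures given vehicle only.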 To be noted: S. cerevisiae sgs1 mgt1 strain, at 50.0 µM, hits give high values. The procedure, abridged: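 Yeast cells carrying a defined DNA-repair defect were exposed to test compounds. Growth inhibition was measured relative to vehicle-treated controls.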
Regarding `CCCc1nc2ccc(C)cc2[nH]1`, the growth inhibition is -18.2%.
Then `COc1cc(C2C3=C(COC3=O)OC(C)(C)Oc3cc4c(cc32)OCO4)cc(OC)c1O` (stereo not given), with -7.3%; and `O=C(O)C(CCOc1ccccc1)(CCc1ccccc1)C(=O)O`, with 5.7%; and `COC(=O)c1c(C(=O)Nc2ccccc2)c(-c2ccccc2)n(NC(N)=O)c1C`, with 4.2%.
The result for `CC(=O)Nc1ccc(/C=C2\SC(=S)N(/C=C3/C(=O)N(c4ccccc4)N=C3C)C2=O)cc1` reads 4%; that for `CC(=O)N1C(Nc2ccccc2)CCN1c1ccccc1` (stereo not given), -14.1%.
The result for `COC1OC(CO)C(O)C(NC(=O)OCc2ccccc2)C1O` (stereo not given) reads 3.05%.
For `CN=C(N)SCCCSC(N)=NC`, the growth inhibition is 28%.
The result for `CC(=O)NCS(=O)(=O)O` reads -0.9%; that for `Cc1ccc(/C=C/c2cc(/C=C/c3ccc(C)cc3)c([N+](=O)[O-])cc2[N+](=O)[O-])cc1`, -2.3%.
The result for `C1=C2CCc3ccc(o3)CCC(=C1)O2` reads 10.2%; that for `COc1cc2c(cc1OC)C1=Cc3cc(OC)c(OC)cc3C(C)N1C=C2` (stereo not given), -26.6%.
Then `O=C(O)CC(c1ccccc1)C(CC(=O)O)c1ccccc1.[NH-]C1CCCCC1[NH-].[Pt+2]` (stereo not given), with -49.9%.
Turning to `Nc1cccc2c(=O)[nH][nH]c(=O)c12`, the growth inhibition was 23.9%.
The result for `N#C/C(=C/c1ccc[nH]1)C(=O)O` reads -6.9%; that for `CCOC(=O)c1ccc(NC(=S)NCc2cccnc2)cc1`, 24.6%.
Regarding `COC1OC(CO)C(O)C1O` (stereo not given), the growth inhibition was 2.55%.
For `C=C1C(=O)OC2/C=C(/CO)C3(O)CC(O)C(C)(CC(OC(=O)/C(C)=C/C)C12)O3` (stereo not given), the growth inhibition is 14.9%.
The result for `CCOC(=O)C(C(=O)OCC)c1cnc2ccccc2c1Cl` reads 6.55%; that for `CCCCNC(=O)NCCCC`, -5.75%.
The result for `CC(C)(O)C#Cc1ccccc1` reads -0.95%.
The result for `CC(C)(C)CC(C)(C)c1cc2c(O)c(c1)Cc1cc(C(C)(C)CC(C)(C)C)cc(c1O)Cc1cc(C(C)(C)CC(C)(C)C)cc(c1O)Cc1cc(C(C)(C)CC(C)(C)C)cc(c1O)Cc1cc(C(C)(C)CC(C)(C)C)cc(c1O)C2` reads 8.75%; that for `Cc1c(Cl)cccc1NC(=O)Nc1ccccc1F`, 15.2%; that for `CCCC(=O)Oc1ccc(C(C)(C)C)cc1`, 15.2%.
For `Cc1ccc(NC(=O)Oc2ccccn2)cc1`, the growth inhibition was -8.05%.
Then `CCNC(=O)NC(=O)C(C)(C)Oc1ccc(Cl)cc1`, with 7.4%; and `COc1cc(C(=O)n2ncc(C(C)=O)c2C)cc(OC)c1OC`, with 12.9%.
Then `CCCCCCCCCC[C@@H](OC(C)=O)[C@@H]1CC[C@@H]([C@@H]2CC[C@@H]([C@@H](O)CC#C/C=C/CCCCCCC[C@@]3(Sc4ccccc4)C[C@H](C)OC3=O)O2)O1`, with -16.1%.
Then `CCOC(=O)CC1NC(=O)CNC1=O` (stereo not given), with 5.3%; and `O=[N+]([O-])c1cc2c(c3nonc13)OCCCCO2`, with 47.4%.
On to `Cc1cc(Cl)ccc1NC(N)=O`, for which the growth inhibition is 5.15%.
The result for `CCN(CC)CC1CCCCCCCCCCC1=O` (stereo not given) reads -32.7%; that for `O=C(O)Cc1ccc(N2N=C(c3ccccc3)CC2=O)cc1`, -13.6%.
Then `CC(C)(C)[Si](C)(C)OCC1CCC(n2cnc3c(N)ncnc32)O1` (stereo not given), with -6.2%.
The result for `Cc1ccc(S(=O)(=O)/C(C#N)=C\N2CC(=O)NC2=S)cc1` reads -23.2%.
Consider `NC(=S)N/C=C\c1nc2ccccc2[nH]c1=O`, for which the growth inhibition was -39.1%.
Then `COC(=O)C(CC(=O)[C@H]1CC[C@H]2[C@@H]3CC=C4C[C@@H](OC(C)=O)CC[C@]4(C)[C@H]3CC[C@]12C)OC(C)=O` (stereo not given in full), with 26.7%.
The result for `COc1ccc(/C(=N\NC(=O)C(N)=O)C(c2ccc(OC)cc2)C2(O)C(=O)Nc3c(Cl)cccc32)cc1` (stereo not given) reads -49.5%; that for `COc1c2occc2c(Br)c2ccc(=O)oc12`, 19.4%; that for `COc1ccc(/C=N/NC(=O)NCCNCCO)cc1`, -32.8%.
